Source: PubChem
The full list was thinned out, with hits kept by preference.
TDP-43 rescue = rescues yeast from TDP-43 toxicity; yeast TDP-43 toxicity rescue, BacTiter-Glo growth, 24 h; Potency, µM (top dose mostly 46.1 µM), most hits filed as activators; actives 0.45% (n = 45,000); active = well fitted activation curve with a large enough effect; note: 0% is about no effect; nearly all actives have a fitted effect of over 55% in size
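TDP-43-expressing yeast, pregrown in raffinose, seeded at OD600 0.02 in galactose medium with compound for 24 hr at 30 deg C. Growth read by BacTiter-Glo luminescence, so rescue of toxicity appears as activation.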
Starred values were filed as active, the others as inactive; i = inactive. Potency is the fitted concentration of half-maximal effect.

SMILES	TDP-43 rescue
CC1CN(C(=O)CS(=O)(=O)Cc2ccccc2)CC(C)O1 (centres undefined)	i
CCN(CC)C(=O)c1ccc(COc2ccccc2Cl)o1	i
CCN(C(=O)Cn1c(=O)oc2cc(S(=O)(=O)N3CCCCCC3)ccc21)c1cccc(C)c1	i
S=c1[nH]cnc2scc(-c3ccc(Br)cc3)c12	i
COc1cc(OC)c(NC(=O)C2=C(C)C(=O)OC23CCCCC3)cc1Cl	i
Cc1cccc(NC(=S)NCCCN2CCOCC2)c1	i
Cc1ccc(OCCC(=O)Nc2ccc(F)c(F)c2)cc1	i
Cc1cccc(OCC(=O)N(Cc2cccc(Cl)c2)Cc2ccco2)c1C	i
COc1cc(NC(=O)CN2C(=O)C(c3ccc(C)cc3)=NC23CCCCC3)cc(OC)c1	i
CC1CCC(NC(=O)C2(C)Cc3ccccc3C(=O)N2Cc2ccccc2Cl)CC1 (centres undefined)	i
Brc1ccc(CSc2nnc(-c3cccnc3)o2)cc1	12.6µM*
CCCCOC(=O)/C=C/c1ccc(OC(=O)OC)c(OC(=O)OC)c1	i
COCCCN1C(=O)c2ccccc2CC1(C)C(=O)NC1CCCCC1 (centres undefined)	i
Cc1cccc(OCC(=O)N(Cc2sccc2C)C2CCS(=O)(=O)C2)c1 (centres undefined)	i
COc1ccc(NC(=O)Cn2c(=O)n(CCCCCC(=O)NCc3ccc4c(c3)OCO4)c(=O)c3sccc32)cc1Cl	i
COc1ccc(C)cc1NC(=O)NC(C)c1c(-n2cccc2)sc(C)c1C (centres undefined)	i
Cc1ccc(C)c(CN2C(=O)c3ccccc3S(=O)(=O)c3ccc(C(=O)N4CCCCC4)cc32)c1	i
CN(C)C(CNc1ncnc2sccc12)c1ccccc1 (centres undefined)	i
N#CCCn1cc(C(=O)Nc2ccc([N+](=O)[O-])cc2)c(-c2cccs2)n1	i
NC(=O)Cn1c(=O)n(CCCCCC(=O)NCc2ccccc2Cl)c(=O)c2sccc21	i
S=C(NCc1ccc(Cl)cc1)Nc1ccccc1	12.6µM*
Fc1ccc(Nc2ncnc3sccc23)cc1	11.2µM*
COc1cc(C2c3c(oc4ccccc4c3=O)C(=O)N2c2ccccn2)cc(OC)c1OC (centres undefined)	i
CCOC(=O)c1ccccc1NC(=O)NC(C)c1c(-n2cccc2)sc(C)c1C (centres undefined)	i
Nn1c(SCc2cccc(Oc3ccccc3)c2)nnc1C(F)(F)F	12.6µM*
SMILES	TDP-43 rescue
CN(C)C(=O)c1ccc2c(c1[N+](=O)[O-])C(=O)c1ccccc1C2=O	10µM*
Cc1ccc2nc(Nc3ccc(Br)cc3)nc(-c3ccccc3)c2c1	i
CCOc1ccc(CNC(=O)C2CCN(C(=O)c3sccc3-n3cccc3)CC2)cc1	i
Fc1cccc(-n2ncc3c2ncn2nc(Cc4ccccc4)nc32)c1	i
COc1ccc(NC(=O)Cn2c(=O)n(-c3cccc(C(F)(F)F)c3)c(=O)c3sccc32)cc1	i
CCCSc1ncc(Cl)c(C(=O)Nc2scc(-c3ccc(C)cc3)c2C(=O)OCC)n1	i
Cc1ccc(CNC(=O)C2CCCN(c3nnc(-n4c(C)ccc4C)s3)C2)cc1 (centres undefined)	i
CCOc1ccc(CCNC(=O)CCc2c(C)nc3c4c(C)cc(C)nc4nn3c2C)cc1	i
Cc1ccc(SCCC(=O)N/N=C/c2ccccc2O)cc1	i
CCn1c(C)nc2cc(C(=O)N/N=C/c3cccc(OC)c3O)ccc21	i
Cc1ccc(NC(=O)N2CCc3cc(S(=O)(=O)N4CCC(C)CC4)ccc32)cc1C	i
COc1ccc(OC)c(CNC(=O)C(C)n2c(C)c3cnn(-c4ccccc4)c(=O)c3c2C)c1 (centres undefined)	i
CCC(C)/C(C)=N/NC(=O)c1ccccc1OCCOc1ccccc1 (centres undefined)	i
CCc1nnc(NC(=O)c2ccc(COc3ccccc3Cl)o2)s1	i
CC1CN(C(=O)N2c3ccccc3Sc3ccccc32)CC(C)O1 (centres undefined)	12.6µM*
CCOc1ccc(NC(=O)C2CCCN(c3nnc(-n4c(C)ccc4C)s3)C2)cc1 (centres undefined)	i
CC(=O)Nc1sc(NC(=O)c2ccco2)nc1-c1cccs1	i
CCOc1ccc(NC(=O)C2CCN(c3nnc(-n4c(C)ccc4C)s3)CC2)cc1	i
O=C(NCc1cccc(Cl)c1)c1ccc(-c2ccc(F)c(F)c2)c2ccoc12	i
CCCC(=O)Nc1cc(-c2nnc3c4ccccc4c(C)nn23)ccc1C	i
Cc1cc(C)cc(NC(=O)N2CCC3(CC2)Oc2ccccc2C(=O)N3Cc2ccccc2F)c1	i
COc1ccc(-c2csc(C(C)(O)c3cccc(F)c3)n2)cc1 (centres undefined)	14.1µM*
COc1ccc2c(c1)[nH]c1c(Cl)ncnc12	14.1µM*
COc1cc2c(cc1NC(=O)COc1cc(C)ccc1C)oc1ccccc12	i
CC1(C)N=C(c2ccc(F)cc2)C(=O)N1CC(=O)Nc1ccccc1Cl	i
SMILES	TDP-43 rescue
COc1cccc(CNC(=O)Cn2nc([N+](=O)[O-])c(Br)c2C)c1	i
CC(C)CCN1C(=O)c2ccccc2CC1(C)C(=O)NC1CCC(C)CC1 (centres undefined)	i
O=C(Nc1nnc(SCc2ccccc2)s1)c1cc2c(s1)CCCC2	i
CCc1sc(C(=O)Nc2ccc3nc(C)sc3c2)cc1C	11.2µM*
Cc1cccc(NC(=O)Cn2c(=O)n(CCCCCC(=O)NCc3ccc4c(c3)OCO4)c(=O)c3sccc32)c1	i
Cc1ccc(-c2csc3nc[nH]c(=S)c23)cc1	14.1µM*
COc1ccc(-n2ncc3c2ncn2nc(-c4ccc(Cl)cc4Cl)nc32)cc1	i
Cc1cc(C)c(S(=O)(=O)N2CCN(C(=O)c3cc4ccccc4o3)CC2)c(C)c1	i
Cc1cc([N+](=O)[O-])ccc1NCc1ccccc1[N+](=O)[O-]	i
CCOc1ccccc1NC(=O)CN(C)S(=O)(=O)c1ccc2nc(C)sc2c1	i
N/C(=N\OC(=O)CCCOc1ccccc1)c1ccc([N+](=O)[O-])cc1	i
Cc1cc(C)c(Cn2c(=O)n(CCCC(=O)NCc3ccc4c(c3)OCO4)c(=O)c3sccc32)c(C)c1	i
NC(=O)c1cccc(-c2coc3c(C(=O)NC4CCCCC4)cccc23)c1	i
O=S(=O)(c1ccccc1C(F)(F)F)N1CCN(c2ncnc3sccc23)CC1	11.2µM*
C=CCn1c(-c2cc(-c3ccc(C)cc3)nc3ccccc23)n[nH]c1=S	14.1µM*
COc1cc(C(=O)NNC(=O)c2ccc3c(c2)OCCO3)cc(OC)c1OC	i
CN(C)c1oc(/C=C/c2ccc(F)cc2)nc1C#N	i
Fc1ccc(-c2csc(N3CCOCC3)n2)cc1	i
Cc1ccc(C(=O)/C=C/NCc2ccc(F)cc2)cc1	i
Cc1ccccc1OCc1nc2c3cnn(-c4cccc(F)c4)c3ncn2n1	i
CC(C)Cc1nnc(NC(=O)c2cc3c(s2)CCC3)s1	i
Cc1ccc2c(c1)C(O)(CC(=O)/C=C/C=C/c1ccccc1)C(=O)N2 (centres undefined)	i
O=C(Cn1cnnn1)NCCc1ccc(Cl)cc1Cl	i
CCC(C)c1ccc(O)c(NC(=S)NC(=O)c2cccnc2)c1 (centres undefined)	10µM*
COc1ccccc1-n1c(/C=C/c2c(C)n(C)c3ccccc23)nc2ccccc2c1=O	i
O=C1CC(N2CCN(c3cccc(C(F)(F)F)c3)CC2)C(=O)N1c1ccccc1F (centres undefined)	15.8µM*
COc1ccc(-c2nc(CNS(=O)(=O)c3cccc(F)c3)cs2)cc1	15.8µM*
O=C(c1ccc2c(c1)N(Cc1ccccc1)C(=O)c1ccccc1S2(=O)=O)N1CCc2ccccc21	i
